# tim23-1 inh: growth inhibitors of tim23-1 mutant yeast; 330,000 compounds, 1.3% hits; inhibition, % at 20 µM; S. cerevisiae tim23-1 growth, BacTiter-Glo luminescence, 24 h; AID 463212;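 active = growth inhibition of the mutant yeast at or above 50%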;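 also: temperature-sensitive mutant grown at 25 °C; plate controls were DMSO-treated mutant yeast for no effect and medium wells lacking yeast for full effect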
# V-ATPase pH: yeast V-ATPase proton transport regulation by pHLuorin | response, % at 10 µM | AID 504577 | S. cerevisiae, pHLuorin cytosolic pH fluorescence | 350,000 compounds, 0.37% hits; in the data active = response mostly above about 7.3%, no sharp cut-off; inactive = mostly below about 5.4%; also: actives read high
# TIM10 inh: TIM10 yeast growth inhibition; S. cerevisiae TIM10 strain growth, BacTiter-Glo luminescence, 24 h; inhibition, % at 10 µM; 330,000 compounds, 1.4% hits;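 active = inhibition of 40% or more at the single tested concentration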;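 also: wild-type TIM10 isogenic control strain grown at permissive 25 °C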
# NALP1 inh: inhibitors of NALP1 inflammasome in yeast. inhibition, % at 10 µM. S. cerevisiae NALP1/ASC/caspase-1 growth, X-gal OD620, 72 h. 280,000 compounds, 0.61% hits; in the data active = inhibition mostly above about 24%, no sharp cut-off; inactive = mostly below about 32%
# tim10-1 inh: growth inhibitors of tim10-1 mutant yeast; 330,000 compounds, 2.2% hits; AID 463190; S. cerevisiae tim10-1 ts strain growth, BacTiter-Glo, 24 h; inhibition, % at 20 µM;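 active = inhibition of at least 40%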;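 also: mutant grown at 25 °C; 0% = DMSO wells with yeast and 100% = wells holding no yeast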
# NALP3 yeast inh: NALP3 inhibition in yeast; 330,000 compounds, 0.39% hits; AID 2825; inhibition, % at 10 µM; Yeast reconstituted NLRP3/ASC/caspase-1, beta-gal luminescence, 24 h;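 active = inhibition of 50% or more; inactive = inhibition below 50%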;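 also: plate controls were induced DMSO wells for no effect and uninduced yeast grown without galactose for full effect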
# tim23-1 confirm: tim23-1 yeast growth inhibition, confirmed | shares compounds with tim23-1 inh | S. cerevisiae tim23-1 growth, BacTiter-Glo luminescence, 24 h | inhibition, % at 20 µM | 4,400 compounds, 83% hits | AID 463218;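 active = inhibition above about 39% in either of two replicate wells at 20 µM, limit read from the data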;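 also: temperature-sensitive tim23-1 mutant grown at 25 °C; 0% = DMSO wells with yeast and 100% = medium wells without yeast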
# * marks the source's active call; other numbers are inactive results; / = not tested or not shown. The list is not random: actives were taken first. Their share in the collection is about 4.2%.
SMILES,tim23-1 inh,V-ATPase pH,TIM10 inh,NALP1 inh,tim10-1 inh,NALP3 yeast inh,tim23-1 confirm
O=C(C1=NN(c2ccccc2)C2C(=O)N(c3ccc(Cl)cc3)C(=O)C12)c1ccccc1 (configuration not stated),/,-20,/,20,/,/,/
CC(C)c1c(C(=O)N/N=C/c2cccc(OCc3ccc(F)cc3)c2)nnn1-c1nonc1N,21,-2,7,16,36,14,/
c1ccc(CC(Nc2ccccn2)c2ccccc2)cc1 (configuration not stated),52*,2,38,-2,35,20,41*
O=C(N/N=C/c1ccc(Br)s1)c1cccs1,57*,-1,35,1,19,24,63*
CCCc1cc(=O)oc2cc(C)c(CN3CCCC3)c(O)c12,59*,4,33,6,16,15,58*
CCCCn1cnc2c(c(-c3ccccc3)c(-c3ccccc3)n2Cc2ccco2)c1=N,46,3,-6,23,-2,20,/
O=C(Nc1ccc(F)c(Cl)c1)C1CC2CCC1C2 (configuration not stated),61*,-1,37,/,22,-5,68*
CC(C)C[C@H](NC(=O)c1[nH]cnc1C(=O)N[C@@H](C)C(=O)OC(C)(C)C)C(=O)OC(C)(C)C,15,-2,16,/,28,10,/
COc1cc(/C=N/Nc2cccc3cccnc23)cc(OC)c1O,13,1,15,-11,9,9,/
CC(=O)c1ccccc1OC(=O)COc1ccc(Cl)cc1C,54*,-2,25,-5,21,-4,46*
OC(c1ccccc1)(C1CCCCC1)C(CN1CCOCC1)c1ccccc1 (configuration not stated),50*,-3,27,2,18,1,31
COc1cn(-c2ccccc2)nc1C(=O)Nc1ccc(C)cc1,50*,-1,30,17,-51,26,39
CCN(CC)c1ccc(/C=N/NC(=O)c2ccc3c(c2)OCCO3)cc1,59*,3,36,3,13,23,57*
COc1ccc(C2CC(=O)Oc3cc4c(cc32)OCO4)cc1 (configuration not stated),61*,1,6,/,14,/,49*
Cc1cc(C(=O)c2ccccc2)c(NC(=O)CCl)s1,55*,-4,40,24,31,-15,38
O=c1c2cn[nH]c2nc(SCc2cc(=O)n3cc(Br)ccc3n2)n1-c1ccc(Br)cc1,1,0,11,4,16,3,/
Cc1cc(C)n2nc(SCC(=O)Nc3ccccc3F)nc2n1,8,3,-6,/,-2,6,/
COc1ccc(S(=O)(=O)Nc2ccc(-n3cccc3)cc2)cc1,55*,2,21,14,37,24,50*
Cc1cccc(NC(=S)N/N=C/c2ccc(Cl)c([N+](=O)[O-])c2)c1,5,3,-8,0,13,17,/
CCCN(C(=O)c1ccc([N+](=O)[O-])c(C)c1)c1c(N)n(Cc2ccccc2)c(=O)[nH]c1=O,53*,1,10,/,-1,8,60*
O=C(OCC(=O)N1CCCC1=O)c1ccc(F)c(S(=O)(=O)N2CCOCC2)c1,4,-1,4,10,0,3,/
CCCCOC(=O)c1ccc(S(N)(=O)=O)o1,3,2,4,-39,18,18,/
Cc1cccc(OCC(=O)N2CCC(c3ccccc3)C2)c1 (configuration not stated),13,4,16,11,27,-2,/
CCn1c(O)c(C=NC2CCCC(C)C2C)sc1=S (configuration not stated),51*,1,23,21,35,27,53*
O=C(Nc1ccc(-c2cn3c(n2)SCC3)cc1)c1ccco1,51*,3,16,14,11,12,44*
CCOC(=O)C1CCN(S(=O)(=O)c2c(Cl)ccc3nonc23)CC1,65*,-2,21,11,25,20,60*
CCc1nnc(NC(=O)CSc2nc3c(c(=O)n2C)SC(C)C3)s1 (configuration not stated),12,1,10,9,12,16,/
COc1ccc(C(=O)N/N=C/c2ccc3cccc(O)c3n2)cc1,53*,0,11,7,-23,21,54*
CCCC(=O)Nc1sc(C)c(-c2ccc(OC)cc2)c1C#N,1,-1,-2,22,6,10,/

# Source: PubChem
